Molecules are shown by their SMILES. Several values for one entry are separate records, joined by “and”; a condition that tells them apart may be missing. Equal values may be shown once. ± gives the uncertainty stated by the source.

The test concerns U87. Briefly: cell viability relative to vehicle control; higher = less growth inhibition (less active). To be noted: 10 µM; 72 h.
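Also: viable cell number estimated from Alamar Blue fluorescence read at 560/90, part of a single-dose primary screen of an FDA-approved drug library.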

As for `Cc1cc2c(s1)Nc1ccccc1N=C2N1CCN(C)CC1`, the cell viability amounted to 108 ± 1.7%.
The same measure for `CCC(C)(C)N=C(NC#N)Nc1cccnc1`: 107 ± 1.1%.
As to `Cc1occc(=O)c1O`, the cell viability amounted to 106 ± 1.4%.
With `COC(=O)C1=C(C)NC(C)=C(C(=O)OC(C)C)C1c1cccc2nonc12` (stereo unspecified), the cell viability came out at 104.2 ± 0.44%.
Take `Clc1ccc2c(c1)CCc1cccnc1C2=C1CCNCC1`: the cell viability came out at 101.5 ± 0.94%.
Consider `Cn1nnc2c(C(N)=O)ncn2c1=O`, for which the cell viability came to 106 ± 1.3%.
The same measure for `CC1=C(C(=O)O)N2C(=O)[C@@H](NC(=O)[C@H](N)c3ccccc3)[C@H]2SC1` [Cephalexin monohydrate]: 100 ± 1.7%; for `CCCc1nc(C(C)(C)O)c(C(=O)OCc2oc(=O)oc2C)n1Cc1ccc(-c2ccccc2-c2nnn[nH]2)cc1`: 102 ± 1.9%.
The same measure for `CN1CCc2cc(Cl)c(O)cc2[C@@H](c2ccccc2)C1`: 97.5 ± 6.3%; for `COc1ccc(CC(C)NCC(O)c2ccc(O)c(NC=O)c2)cc1` (stereo unspecified): 98.7 ± 1.3%; for `Cc1ccc(O)c([C@H](CCN(C(C)C)C(C)C)c2ccccc2)c1`: 103.8 ± 0.47%.
The same measure for `N#Cc1ccc(C(c2ccc(C#N)cc2)n2cncn2)cc1`: 103 ± 1.3%.
As for `CC(=O)O[C@]1(C(C)=O)CC[C@H]2[C@@H]3C=C(C)C4=CC(=O)CC[C@]4(C)[C@H]3CC[C@@]21C`, the cell viability is 101 ± 1.2%.
`CCCc1c(OCCCCc2nnn[nH]2)ccc(C(C)=O)c1O`: the cell viability was found to be 104 ± 1.5%.
The same measure for `O=C(c1ccc(F)cc1)C1CCN(CCn2c(=S)[nH]c3ccccc3c2=O)CC1` [Altanserin]: 99.9 ± 2.9%.
The same measure for `CCc1oc2ccccc2c1C(=O)c1cc(Br)c(O)c(Br)c1`: 107.7 ± 0.81%; for `C[C@H]1C[C@H]2[C@@H]3CCC4=CC(=O)C=C[C@]4(C)[C@@]3(Cl)[C@@H](O)C[C@]2(C)[C@@]1(O)C(=O)CO` [Beclomethasone]: 106 ± 1.5%.
The same measure for `CC(C)[C@H](N)C(=O)OCCOCn1cnc2c(=O)nc(N)[nH]c21`: 103 ± 1.8%; for `OCCOCCN1CCN(C2=Nc3ccccc3Sc3ccccc32)CC1`: 99.6 ± 2.8%.
Consider `O=c1ncc(F)c[nH]1` [5-fluoro-2-pyrimidone], for which the cell viability worked out at 106.8 ± 0.67%.
`COC(=O)Nc1nc2cc(C(=O)c3ccc(F)cc3)ccc2[nH]1`: the cell viability was 30 ± 7.6%.
The same measure for `CN(CCOc1ccc(CC2SC(=O)NC2=O)cc1)c1ccccn1` (stereo unspecified): 100% and 110%; for `c1ccc(-c2ccc(C(c3ccccc3)n3ccnc3)cc2)cc1` (stereo unspecified): 101 ± 1.2%.
For `COc1cc(C(=O)NS(=O)(=O)c2ccccc2C)ccc1Cc1cn(C)c2ccc(NC(=O)OC3CCCC3)cc12`, the cell viability was 104 ± 1.1%.
The same measure for `CC[C@@H]1C(=O)OC[C@@H]1Cc1cncn1C`: 101 ± 0.86%.
The same measure for `COc1cc(CNC(=O)CCCC/C=C/C(C)C)ccc1O` [Capsaicin]: 109 ± 1.5%; for `N[C@@H](C(=O)N[C@@H]1C(=O)N2C(C(=O)O)=C(CSc3cn[nH]n3)CS[C@H]12)c1ccc(O)cc1`: 105 ± 2.1%; for `CN1CCN(c2c(F)cc3c(=O)c(C(=O)O)cn4c3c2SCC4)CC1`: 99.9 ± 1.7%.
The same measure for `CN(C)CCc1c[nH]c2ccc(Cn3cncn3)cc12`: 101 ± 4.5%; for `CCOC(=O)C1=C(C)NC(C)=C(C(=O)OCC)C1c1ccccc1/C=C/C(=O)OC(C)(C)C`: 98.85 ± 0.96%.
`COCc1c(C(C)C)nc(C(C)C)c(/C=C/[C@@H](O)C[C@@H](O)CC(=O)O)c1-c1ccc(F)cc1`: the cell viability was 14.2 ± 3%.
The same measure for `C#C[C@]1(O)CC[C@H]2[C@@H]3CCc4cc(OC)ccc4[C@H]3CC[C@@]21C`: 102.9 ± 0.33%.
The same measure for `Cc1sc(N)c(C(=O)c2cccc(C(F)(F)F)c2)c1C`: 109 ± 1.8%.
The same measure for `CC(C)c1ccc2c(c1)c(SC(C)(C)C)c(CC(C)(C)C(=O)O)n2Cc1ccc(Cl)cc1`: 99 ± 1.3%; for `CC(COc1ccccc1Cc1ccccc1)N1CCCCC1` (stereo unspecified): 102.4 ± 0.48%.
For the molecule `C#C[C@]1(O)CC[C@H]2[C@@H]3CCc4cc(O)ccc4[C@H]3CC[C@@]21C`, the cell viability stood at 102 ± 2.1%.
`CN(C)CCC=C1c2ccccc2COc2ccccc21` [Doxepin]: the cell viability worked out at 101.6 ± 0.79%.
The same measure for `O=c1[nH]c(=O)n(C2CCCO2)cc1F` (stereo unspecified): 96.728 ± 0.044%.
The same measure for `CN(C)CCC(c1ccc(Cl)cc1)c1ccccn1` (stereo unspecified) [Chlorpheniramine]: 109 ± 2.8%; for `C=C1/C(=C\C=C2/CCC[C@]3(C)[C@@H]([C@H](C)CCCC(C)(C)O)CC[C@@H]23)C[C@@H](O)C[C@@H]1O`: 105 ± 2.2%.
The same measure for `Cc1c(OCC(F)(F)F)ccnc1C[S+]([O-])c1nc2ccccc2[nH]1` (stereo unspecified): 104.7 ± 0.78%; for `CC#C[C@]1(O)CC[C@H]2[C@@H]3CCC4=CC(=O)CCC4=C3[C@@H](c3ccc(N(C)C)cc3)C[C@@]21C`: 105 ± 1.6%.
Turning to `C[N+]1(C)CCC(OC(=O)C(O)(c2ccccc2)C2CCCC2)C1` (stereo unspecified) [Glycopyrrolate], the cell viability was found to be 103 ± 1.1%.
The same measure for `CN(C/C=C/C#CC(C)(C)C)Cc1cccc2ccccc12`: 103 ± 1.4%.
The same measure for `CCN1CC(CCN2CCOCC2)C(c2ccccc2)(c2ccccc2)C1=O` (stereo unspecified): 104 ± 1.3%; for `CCOc1cc(N)c(Cl)cc1C(=O)NCC1CN(Cc2ccc(F)cc2)CCO1` (stereo unspecified): 108 ± 1.4%.
The same measure for `CN(C)CC[C@@H](c1ccc(Br)cc1)c1ccccn1`: 104.1 ± 0.82%; for `Nc1nnc(-c2cccc(Cl)c2Cl)c(N)n1`: 102 ± 1.2%; for `Cc1nc(=O)c2cc(CN(C)c3ccc(C(=O)N[C@@H](CCC(=O)O)C(=O)O)s3)ccc2[nH]1`: 85.4 ± 1.4%.
For `O=C(O)/C=C/c1ccc(Cn2ccnc2)cc1` [ozagrel], the cell viability stood at 104 ± 1.2%.
The same measure for `CC1(C)O[C@@H]2[C@@H](CO[C@@]3(COS(N)(=O)=O)OC(C)(C)O[C@@H]23)O1`: 129 ± 2%; for `CC[C@]1(O)C[C@@H]2CN(CCc3c([nH]c4ccccc34)[C@@](C(=O)OC)(c3cc4c(cc3OC)N(C)[C@H]3[C@@](O)(C(N)=O)[C@H](O)[C@]5(CC)C=CCN6CC[C@]43[C@@H]65)C2)C1`: 24.7 ± 8.7%.
The same measure for `CO[C@H]1O[C@@H]2O[C@@]3(C)CC[C@H]4[C@H](C)CC[C@@H]([C@H]1C)[C@@]24OO3`: 107 ± 2.1%; for `CN1CCCC(n2nc(Cc3ccc(Cl)cc3)c3ccccc3c2=O)CC1` (stereo unspecified): 99 ± 2.2%.
The same measure for `CN(C)CCCC1(c2ccc(F)cc2)OCc2cc(C#N)ccc21` (stereo unspecified) [Citalopram]: 102 ± 1.4%.
`CN(CCO)CC(O)Cn1cnc2c1c(=O)n(C)c(=O)n2C` (stereo unspecified): the cell viability is 104.3 ± 0.69%.
The same measure for `CC(C)(C)NCC(O)c1ccc(O)c(CO)c1` (stereo unspecified): 98.8 ± 8.3%; for `CCC(=O)NS(=O)(=O)c1ccc(-c2c(-c3ccccc3)noc2C)cc1`: 108.7 ± 0.37%; for `CC(C)C[C@H](NC(=O)[C@@H](COC(C)(C)C)NC(=O)[C@H](Cc1ccc(O)cc1)NC(=O)[C@H](CO)NC(=O)[C@H](Cc1c[nH]c2ccccc12)NC(=O)[C@H](Cc1cnc[nH]1)NC(=O)[C@@H]1CCC(=O)N1)C(=O)N[C@@H](CCCNC(=N)N)C(=O)N1CCC[C@H]1C(=O)NNC(N)=O`: 101.1 ± 0.58%.
As for `O=c1[nH]cnc2c1ncn2[C@H]1CC[C@@H](CO)O1`, the cell viability turned out to be 105 ± 2.5%.
Take `COC(=O)C[C@](O)(CCCC(C)(C)O)C(=O)O[C@@H]1C(OC)=C[C@]23CCCN2CCc2cc4c(cc2[C@H]13)OCO4`: the cell viability came out at 10.3 ± 0.73%.
The same measure for `CC(=O)O[C@H]1C[C@@H]2CC[C@@H]3[C@H](CC[C@@]4(C)[C@H]3C[C@H]([N+]3(C)CCCCC3)[C@@H]4OC(C)=O)[C@@]2(C)C[C@@H]1N1CCCCC1`: 103.2 ± 0.3%.
As to `CC12CC3CC(C)(C1)CC(N)(C3)C2`, the cell viability came to 123 ± 1.4%.
The same measure for `CC[N+](C)(CC)CCOC(=O)C(O)(c1ccccc1)C1CCCCC1` (stereo unspecified): 109 ± 1.3%.
As for `COc1ccc2c(c1)c(CC(=O)O)c(C)n2C(=O)c1ccc(Cl)cc1` [Indomethacin], the cell viability is 105.6 ± 0.41%.
The same measure for `O=C(O[C@H]1[C@H](Oc2ccccc2COC(=O)C2(O)C=CCCC2=O)O[C@H](CO)[C@@H](O)[C@@H]1O)c1ccccc1` (stereo partly specified): 104 ± 2.2%; for `Cc1[nH]cnc1CN1CCc2c(c3ccccc3n2C)C1=O`: 93.5 ± 2.2%; for `CN(C)CCCSc1ccccc1NC(=O)/C=C/c1ccccc1` [Cinanserin]: 103.3 ± 0.66%.
With `NC(=O)c1cccnc1`, the cell viability turned out to be 104.5 ± 1%.
The same measure for `Oc1ccc(C2CNCCc3c2cc(O)c(O)c3Cl)cc1` (stereo unspecified): 103 ± 2.8%; for `Fc1ccc([C@@H]2CCNC[C@H]2COc2ccc3c(c2)OCO3)cc1` [Paroxetine]: 101 ± 1.2%; for `COc1cc([C@@H]2c3cc4c(cc3[C@@H](O[C@@H]3O[C@@H]5CO[C@@H](C)O[C@H]5[C@H](O)[C@H]3O)[C@H]3COC(=O)[C@H]23)OCO4)cc(OC)c1O` [Etoposide]: 70.5 ± 4.8%.
The same measure for `COc1cc(/C=C/c2ccc(O)cc2)cc(OC)c1`: 100.4 ± 0.43%.
The same measure for `CN(C)CCOc1ccc(/C(=C(/CCCl)c2ccccc2)c2ccccc2)cc1`: 106 ± 1.8%.
In the case of `CC(C)c1ccc2oc3nc(N)c(C(=O)O)cc3c(=O)c2c1`, the cell viability stood at 107 ± 1.8%.
The same measure for `CC(C(=O)O)c1ccc(CC2CCCC2=O)cc1` (stereo unspecified): 99.3 ± 2.7%.
The same measure for `CN1CCN(CCCN2c3ccccc3Sc3ccc(Cl)cc32)CC1`: 95.9 ± 7%; for `O=C1N[C@H](C(=O)O)CS1` [4-Thiazolidinecarboxylic acid, 2-oxo-, (R)- [CAS]]: 101.1 ± 0.43%; for `COc1ccc(/C=C/C(=O)Nc2ccccc2C(=O)O)cc1OC`: 104 ± 1.1%.
The same measure for `C[C@@H](c1ncncc1F)[C@](O)(Cn1cncn1)c1ccc(F)cc1F`: 106 ± 1.7%.
With `O=C(O)c1cc(/N=N/c2ccc(S(=O)(=O)Nc3ccccn3)cc2)ccc1O`, the cell viability stood at 102 ± 1.6%.
The same measure for `CN1[C@@H]2CC[C@H]1C[C@@H](OC(=O)c1c[nH]c3ccccc13)C2`: 105.3 ± 0.81%.
The same measure for `NC(N)=Nc1nc(CSCC/C(N)=N/S(N)(=O)=O)cs1`: 98.4 ± 9.8%; for `CCN1CCC[C@H]1CNC(=O)c1c(O)c(Cl)cc(Cl)c1OC` [Raclopride]: 99.9 ± 6.5%.
On to `O=c1n(CCCN2CCN(c3cccc(Cl)c3)CC2)nc2ccccn12`, for which the cell viability is 101 ± 1.3%.
The same measure for `CCCCN1CCCC1CNC(=O)c1cc(C#N)c2ccccc2c1OC` (stereo unspecified) [Nafadotride]: 102 ± 1.5%; for `CC(C)C[C@H](NC(=O)[C@@H](O)[C@H](N)Cc1ccccc1)C(=O)O`: 97.13 ± 0.56%.
The same measure for `O=C1[C@H]2CCCC[C@H]2C(=O)N1CCCCN1CCN(c2nsc3ccccc23)CC1`: 102 ± 2.2%; for `C[C@]12CC[C@@H]3c4ccc(OS(=O)(=O)O)cc4CC[C@H]3[C@@H]1CCC2=O`: 110.8 ± 0.43%.
The same measure for `COC(=O)C1=C(C)NC(C)=C(C(=O)OC2CCCN(Cc3ccccc3)C2)C1c1cccc([N+](=O)[O-])c1` (stereo unspecified): 104 ± 1.2%; for `COc1ccc(-c2cc(=O)c3c(OC)c(OC)c(OC)c(OC)c3o2)cc1OC` [Nobiletin]: 104.9 ± 0.98%.

For orientation: cell viability means a read-out of living cells in per cent, often relative to untreated cells.

Values taken from the supplement of paper PMC3898565.
